Source: PubChem BioAssay (Tox21)
“And” between values parts separate entries of the source, which are not always exact repeats. Identical values can stand only once. Results filed as inconclusive are left out. The source made the active and inactive calls. Unless noted, the call rests on the fitted dose curve; in most records, active means well fitted curve in the direction sought with a large enough effect in the repeat runs; inconclusive means weak or mixed curves; inactive means no such curve, though single readings can be large; an effect the other way counts as inactive or inconclusive.

Assays:
[1] = qHTS assay to identify small molecule antagonists of the estrogen related receptor (ERR) signaling pathway from Tox21 library - cell viability counter screen (AID 1224834); further: nearly all actives have a fitted effect of over 30% in size
Method in brief: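 Counter screen run in ERR cells (2,000 cells/well): cells pre-incubated 6 h, then treated with compounds for 17.5 h at 37 C. Fluorescence was read 30 min after CellTiter-Fluor addition.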

[2] = qHTS assay to identify small molecule agonists of the constitutive androstane receptor (CAR) signaling pathway - cell viability counter screen (AID 1224836); further: nearly all actives have a fitted effect of over 45% in size
Method in brief: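 HepG2 cells stably carrying hCAR and a CYP2B6-2.2kb reporter were plated 4 h, then given compounds at 15 concentrations plus PK11195 (final 0.75 uM). After 23 h at 37 C, viability was read by CellTiter-Fluor fluorescence.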

[3] = qHTS assay to identify small molecule antagonists of the constitutive androstane receptor (CAR) signaling pathway - cell viability counter screen (AID 1224837); further: nearly all actives have a fitted effect of over 45% in size
Method in brief: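 CITCO at 50 nM final was added alongside compounds (15 concentrations) to double-stable hCAR/CYP2B6-2.2kb HepG2 cells. Following 23 hr at 37 C, cell viability was quantified by CellTiter-Fluor fluorescence intensity.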

[4] = target: Nuclear receptor subfamily 1 group I member 3 (Homo sapiens) (UniProt Q14994); experiment: qHTS assay to identify small molecule antagonists of the constitutive androstane receptor (CAR) signaling pathway (AID 1224838); further: nearly all actives have a fitted effect of over 40% in size
Method in brief: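 Inhibition of CITCO-driven (50 nM final) CYP2B6 reporter expression is measured in HepG2 cells stably carrying hCAR. Fifteen compound concentrations are applied for 24 h at 37 C, followed by luciferase luminescence.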

[5] = target: Nuclear receptor subfamily 1 group I member 3 (Homo sapiens) (UniProt Q14994); experiment: qHTS assay to identify small molecule agonists of the constitutive androstane receptor (CAR) signaling pathway (AID 1224839); further: nearly all actives have a fitted effect of over 15% in size; further: potency means the concentration at half of the fitted maximal effect
Method in brief: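 HepG2 cells stably expressing hCAR and a CYP2B6-2.2kb luciferase reporter were treated with compounds at 15 concentrations plus 0.75 uM PK11195 (final) for 24 h at 37 C; luminescence was read after ONE-Glo addition.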

[6] = qHTS assay to identify small molecule antagonists of the estrogen related receptor signaling pathway with the pleiotropic PPARgamma coactivator (PGC) from Tox21 10K library - cell viability counter screen (AID 1224840; active means well fitted cell-killing curve with a large enough effect in the repeat runs, not every such curve was filed as active; further: nearly all actives have a fitted effect of over 40% in size)
Method in brief: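 Readout: fluorescence intensity from CellTiter-Fluor after 30 min at 37 C/5% CO2. Preceded by 17.5 h treatment of PGC/ERR cells with DMSO-dissolved compounds, added 6 h post-seeding.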

[7] = qHTS assay to identify small molecule antagonists of the estrogen related receptor signaling pathway with the pleiotropic PPARgamma coactivator (PGC) from Tox21 10K library (AID 1224841; call rule not given here; further: actives are mostly falling curves and most rising ones were filed inactive; nearly all actives have a fitted effect of over 50% in size; further: potency means the concentration at half of the fitted maximal effect)
Method in brief: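 One-Glo luminescence, measured after half an hour at room temperature, quantified reporter output of PGC/ERR cells. These had been plated at 2,000 per well, incubated 6 h, dosed with compounds in DMSO, then kept 18 h at 37 C.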

[8] = qHTS assay to identify small molecule agonists of the estrogen related receptor signaling pathway with the pleiotropic PPARgamma coactivator (PGC) from Tox21 10K library (AID 1224842); further: nearly all actives have a fitted effect of over 15% in size
Method in brief: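 PGC/ERR reporter cell line, 2,000 cells per well, incubated 6 h at 37 C before 23 nL compound in DMSO was added. After 18 h at 37 C, One-Glo luminescence read following 30 min at room temperature.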

[9] = qHTS assay to identify small molecule agonists of the hypoxia (HIF-1) signaling pathway - cell viability counter screen (AID 1224844; calls by dose curve; further: nearly all actives have a fitted effect of over 50% in size)
Method in brief: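 In this counter screen, HRE-bla ME-180 cell viability after 17 hrs of compound exposure at 37C was read by CellTiter-Glo luminescence, multiplexed with the beta-lactamase reporter measurement.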

[10] = qHTS assay to identify small molecule antagonists of the retinoic acid receptor (RAR) signaling pathway (AID 1159552; further: nearly all actives have a fitted effect of over 50% in size)
Method in brief: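 RARE-luc C3RL4 cells; cpds + 1 uM (final) retinol, 6 hr, 37 C/5% CO2; luciferase reagent, 30 min RT, luminescence readout. Inhibitors of retinol-driven signal scored.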

[11] = qHTS assay to identify small molecule agonists of the retinoic acid receptor (RAR) signaling pathway (AID 1159553); conditions: C3RL4 RARE luciferase reporter, agonist, 6 h; activation: at 73.3 µM (top of the series) unless noted
Method in brief: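 In this cell-based screen, 1,000 C3RL4 cells per well were cultured overnight, dosed with test chemicals in DMSO for 6 hr, and assessed for RARE luciferase luminescence.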

[12] = target: Luciferin 4-monooxygenase (Photinus pyralis) (UniProt P08659); experiment: qHTS assay to identify small molecule inhibitors of firefly luciferase (AID 1224835); further: nearly all actives have a fitted effect of over 25% in size
Method in brief: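 Biochemical qHTS: compounds run as interplate titrations against purified firefly enzyme, with D-luciferin and ATP each at its KM concentration. Light output recorded by CCD imaging.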

[13] = target: Thyrotropin receptor (Homo sapiens) (UniProt P16473); experiment: qHTS assay to identify small molecule agonists of the thyroid stimulating hormone receptor (TSHR) signaling pathway (AID 1224843; calls by dose curve; further: nearly all actives have a fitted effect of over 45% in size)
Method in brief: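 Agonist-mode screen: TSHR HEK293 cells received test chemicals for half an hour at room temperature, then HTRF cAMP detection reagents for one hour prior to fluorescence measurement. Each chemical ran as a 15-concentration series, triplicated.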

Measured: Potency

Thyrotropin receptor (Homo sapiens), sequence (P16473 whole entry, looked up): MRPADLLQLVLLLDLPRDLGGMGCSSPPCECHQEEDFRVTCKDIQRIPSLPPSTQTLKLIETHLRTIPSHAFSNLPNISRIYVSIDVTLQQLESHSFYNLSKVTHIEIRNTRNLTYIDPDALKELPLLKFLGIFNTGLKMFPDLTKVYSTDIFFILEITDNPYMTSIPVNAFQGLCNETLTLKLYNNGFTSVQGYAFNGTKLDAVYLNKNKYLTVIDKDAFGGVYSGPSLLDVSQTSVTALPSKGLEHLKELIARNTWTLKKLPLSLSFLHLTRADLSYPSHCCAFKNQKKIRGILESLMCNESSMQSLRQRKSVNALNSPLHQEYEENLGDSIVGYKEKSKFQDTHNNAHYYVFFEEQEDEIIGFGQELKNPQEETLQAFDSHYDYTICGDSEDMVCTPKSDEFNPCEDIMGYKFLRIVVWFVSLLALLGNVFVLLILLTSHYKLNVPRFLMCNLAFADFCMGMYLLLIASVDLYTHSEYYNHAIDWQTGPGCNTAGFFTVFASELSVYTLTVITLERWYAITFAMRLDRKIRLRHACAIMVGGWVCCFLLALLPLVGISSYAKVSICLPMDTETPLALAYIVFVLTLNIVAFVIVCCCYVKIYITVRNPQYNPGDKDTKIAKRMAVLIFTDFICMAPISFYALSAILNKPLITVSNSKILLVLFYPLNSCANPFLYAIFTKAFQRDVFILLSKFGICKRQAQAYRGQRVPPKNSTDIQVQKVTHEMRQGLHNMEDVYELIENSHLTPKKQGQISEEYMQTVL
Nuclear receptor subfamily 1 group I member 3 (Homo sapiens), sequence (Q14994 whole entry, looked up): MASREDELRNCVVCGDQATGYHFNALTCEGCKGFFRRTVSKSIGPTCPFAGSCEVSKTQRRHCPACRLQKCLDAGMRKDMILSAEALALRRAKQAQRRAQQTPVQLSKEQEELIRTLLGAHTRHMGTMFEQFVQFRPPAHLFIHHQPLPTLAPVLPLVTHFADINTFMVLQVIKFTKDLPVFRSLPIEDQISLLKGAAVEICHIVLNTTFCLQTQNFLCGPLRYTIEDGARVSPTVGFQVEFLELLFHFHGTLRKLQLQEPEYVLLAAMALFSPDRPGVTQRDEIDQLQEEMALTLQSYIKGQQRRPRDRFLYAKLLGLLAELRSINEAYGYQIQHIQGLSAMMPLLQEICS
Luciferin 4-monooxygenase (Photinus pyralis), sequence (P08659 whole entry, looked up): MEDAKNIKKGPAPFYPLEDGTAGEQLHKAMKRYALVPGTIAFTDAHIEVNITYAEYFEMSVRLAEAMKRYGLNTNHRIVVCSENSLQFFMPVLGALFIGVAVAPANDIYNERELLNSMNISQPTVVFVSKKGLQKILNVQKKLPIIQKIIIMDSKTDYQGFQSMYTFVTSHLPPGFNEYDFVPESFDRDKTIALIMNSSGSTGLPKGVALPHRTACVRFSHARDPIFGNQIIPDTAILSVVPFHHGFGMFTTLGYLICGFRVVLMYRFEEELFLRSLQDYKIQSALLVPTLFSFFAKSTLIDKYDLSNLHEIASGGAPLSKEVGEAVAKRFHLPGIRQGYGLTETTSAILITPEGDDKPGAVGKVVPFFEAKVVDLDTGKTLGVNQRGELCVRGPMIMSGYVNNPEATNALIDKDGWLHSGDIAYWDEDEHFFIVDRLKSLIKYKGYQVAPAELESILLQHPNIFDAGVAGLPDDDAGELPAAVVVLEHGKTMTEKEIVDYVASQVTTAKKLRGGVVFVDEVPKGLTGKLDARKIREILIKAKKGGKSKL

C1CCCNCC1
not listed: [10] | [11] | [12] | [13]
inactive: all other assays above

C[Si](C)(C)N[Si](C)(C)C
not listed: [7] | [8] | [11] | [12] | [13]
inactive: all other assays above

CC(=O)OC/C=C(\C)CCC=C(C)C
not listed: [7] | [8] | [11] | [12] | [13]
inactive: all other assays above

OC1CCCCC1
not listed: [7] | [8] | [13]
inactive: all other assays above

OCc1ccc(Cl)cc1Cl
not listed: [7] | [8] | [11] | [13]
inactive: all other assays above

CC(COCC(C)OC(=O)c1ccccc1)OC(=O)c1ccccc1 (centres undefined)
not listed: [11] | [12] | [13]
inactive: all other assays above

O=C(Cl)c1ccc(C(=O)Cl)cc1
not listed: [7] | [8] | [12]
inactive: all other assays above

CC(=O)C(C)C
inactive: [10] | [11] | [1] | [2] | [3] | [6] | [9]

COc1cc(NC(=O)CC(C)=O)c(OC)cc1Cl
active: [5] 61.4 µM and 61.1 µM | [7] 38.7 µM
not listed: [11] | [13]
inactive: all other assays above

Brc1ccc(Oc2ccc(Br)cc2)cc1
not listed: [7] | [8] | [11] | [12] | [13]
inactive: all other assays above

O=C(O)Cc1c[nH]c2ccccc12
not listed: [10] | [11] | [13]
inactive: all other assays above

N#CCC(=O)O
not listed: [5] | [11]
inactive: all other assays above

CCc1cccc(O)c1
not listed: [7] | [8] | [10] | [11] | [13]
inactive: all other assays above
